This is an account of results in PubChem BioAssay (NCI).

The panel holds about 83,000 compounds, 20% with a hit somewhere; the sample as a whole holds those more often.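 Values shown are percent growth following 48 h exposure of cells in 96-well plates to a single concentration of compound; below 10 was considered active.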 Unmarked numbers belong to inactive results. Calls of active or inactive are those of the source.

Common to all, as to test: NCI-60 one-dose screen, 48 h (100 = growth as untreated, 0 = no growth, -100 = all killed)
One assay relates to HCT-15 colon. Particulars: 10 µM unless noted.
For another assay, the system named is HT29 colon. Particulars: 10 µM unless noted.
The test system of the next assay is SNB-75 CNS. Particulars: 10 µM unless noted.
Another assay relates to SNB-19 CNS. Particulars: 10 µM unless noted.
The next assay deals with U251 CNS. Conditions: 10 µM unless noted.
The next assay has as its system PC-3 prostate. Conditions: 10 µM unless noted.
The next assay deals with SK-MEL-5 melanoma. Particulars: 10 µM unless noted.
For the next assay, the system named is UACC-62 melanoma. Conditions: 10 µM unless noted.
For another assay, the system named is SK-MEL-28 melanoma. Particulars: 10 µM unless noted.
The test system of another assay is SK-MEL-2 melanoma. Conditions: 10 µM unless noted.
The test system of a further assay is EKVX NSCLC. Conditions: 10 µM unless noted.
Another assay has as its system UO-31 renal. Particulars: 10 µM unless noted.
Another assay concerns TK-10 renal. Conditions: 10 µM unless noted.
In another assay the test system is ACHN renal. Conditions: 10 µM unless noted.
In another assay the test system is CAKI-1 renal. Particulars: 10 µM unless noted.
The next assay concerns A498 renal. Conditions: 10 µM unless noted.
The test system of a further assay is CCRF-CEM leukemia. Particulars: 10 µM unless noted.
Another assay has as its system MOLT-4 leukemia. Conditions: 10 µM unless noted.
The subject of a further assay is SN12C renal. Conditions: 10 µM unless noted.
The subject of another assay is LOX IMVI melanoma. Particulars: 10 µM.

Turning to `N#Cc1c(-c2cccnc2)cc(-c2ccc3ccccc3c2)[nH]c1=O`, the growth was 80.7% in the assay with HCT-15 colon; 111% in the assay on HT29 colon; 14.4% with SNB-75 CNS; 66.1% in the assay on SNB-19 CNS; 77.7% in the assay with U251 CNS; 95.5% in the assay with PC-3 prostate. Moreover, the growth in the assay with SK-MEL-5 melanoma was 78.2%; in the assay on UACC-62 melanoma it was 93.8%; in the assay with SK-MEL-28 melanoma, 104%; with SK-MEL-2 melanoma it was 110%; with EKVX NSCLC, 87.1%; in the assay with UO-31 renal, 79%. The growth with TK-10 renal is 109%; in the assay on ACHN renal it was 90.2%; in the assay on CAKI-1 renal, 89.7%; with A498 renal it was 111%; in the assay with CCRF-CEM leukemia, 82%; with MOLT-4 leukemia it was 91.5%.
On to `CC(=O)Nc1cccc(Nc2nccc(N[C@@H](C)c3ccccc3)n2)c1`, for which the growth is 7.75% (active) with HCT-15 colon; 2.53% (active) in the assay on HT29 colon; 7.86% (active) in the assay on SNB-75 CNS; 25.6% in the assay with SNB-19 CNS; 24.4% in the assay with U251 CNS; 30.5% with PC-3 prostate. Moreover, the growth in the assay with SK-MEL-5 melanoma is -31% (active); in the assay on UACC-62 melanoma, 20.6%; with SK-MEL-28 melanoma, 49.4%; with SK-MEL-2 melanoma, 41.5%; in the assay with UO-31 renal it was 25.9%; in the assay with TK-10 renal, 29.1%. Further, the growth was 12.7% with ACHN renal; 29% in the assay with CAKI-1 renal; 68% with A498 renal; 24.9% with CCRF-CEM leukemia; 20.5% in the assay on MOLT-4 leukemia.
As for `Cc1ncsc1-c1ccc(CNC(=O)[C@@H]2C[C@@H](O)CN2C(=O)[C@@H](NC(=O)C2(F)CC2)C(C)(C)C)c(OCCOCCOCCOCCOc2nc(Nc3cc(S(C)(=O)=O)ccc3N[C@@H](c3cccc4c3OC(F)(F)O4)c3ncccc3Cl)nc(N3CCNCC3)n2)c1`, the growth in the assay on HCT-15 colon is 99.4%; in the assay with HT29 colon, 88.1%; with SNB-75 CNS it was 63.2%; in the assay on SNB-19 CNS, 64.8%; in the assay with U251 CNS, 65.8%; with PC-3 prostate, 71.7%. The growth in the assay on SK-MEL-5 melanoma was 65.4%; in the assay on UACC-62 melanoma, 84.8%; in the assay with SK-MEL-28 melanoma, 89.2%; with SK-MEL-2 melanoma, 112%; in the assay with SN12C renal, 80.9%; in the assay on UO-31 renal, 98.5%. Moreover, the growth in the assay with TK-10 renal was 109%; in the assay with ACHN renal it was 98.9%; in the assay with MOLT-4 leukemia it was -5.45% (active).
For `CSc1ccc(NC(=O)c2ccc3nn(/C(C#N)=C/c4ccccn4)nc3c2)cc1`, the growth is -72.1% (active) in the assay with HCT-15 colon; -86.1% (active) with HT29 colon; 35.1% in the assay on SNB-75 CNS; -75.7% (active) in the assay with SNB-19 CNS; -79.9% (active) with U251 CNS; -73.7% (active) in the assay on PC-3 prostate. Moreover, the growth was -92.8% (active) with SK-MEL-5 melanoma; -96.3% (active) in the assay with UACC-62 melanoma; -98.4% (active) in the assay with SK-MEL-28 melanoma; -89.9% (active) with SK-MEL-2 melanoma; -65.7% (active) in the assay on SN12C renal; -99% (active) in the assay on UO-31 renal. In addition, the growth is -95.3% (active) with ACHN renal; -90.9% (active) in the assay with CAKI-1 renal; -33.9% (active) with A498 renal; -47.8% (active) in the assay with CCRF-CEM leukemia; -20.4% (active) in the assay with MOLT-4 leukemia.
With `COCOc1ccc2c(=O)c(C)c(C(=O)N[C@@H](Cc3ccccc3)C(O)C(=O)NCCc3ccc(OC)cc3)oc2c1` (stereo not given in full), the growth in the assay on HCT-15 colon was 102%; with HT29 colon, 113%; in the assay with SNB-75 CNS, 125%; with SNB-19 CNS, 96%; in the assay on U251 CNS, 106%; with PC-3 prostate it was 110%. The growth was 99.4% with SK-MEL-5 melanoma; 102% in the assay with UACC-62 melanoma; 124% in the assay on SK-MEL-28 melanoma; 118% in the assay with SK-MEL-2 melanoma; 111% in the assay with EKVX NSCLC; -20.1% (active) with UO-31 renal. For the same compound, the growth with TK-10 renal was 116%; in the assay with ACHN renal it was 114%; in the assay on CAKI-1 renal, 101%; with A498 renal, 136%; with CCRF-CEM leukemia it was 105%; in the assay with MOLT-4 leukemia it was 94.8%.
Regarding `C/C(=N\N=C\c1cc([N+](=O)[O-])ccc1Cl)c1ccc2c(c1)Nc1ccccc1S2`, the growth is 72.4% in the assay on HCT-15 colon; 72.2% with HT29 colon; 5.46% (active) in the assay on SNB-75 CNS; 51.6% in the assay with SNB-19 CNS; 7.09% (active) in the assay with U251 CNS; 82.4% in the assay on PC-3 prostate. In addition, the growth with SK-MEL-5 melanoma is 78.6%; in the assay on UACC-62 melanoma, 69.6%; with SK-MEL-28 melanoma it was 90.7%; in the assay with SK-MEL-2 melanoma it was 90.5%; in the assay on SN12C renal, 12.4%; in the assay with UO-31 renal, -13.7% (active). Also, the growth in the assay with TK-10 renal was 8.88% (active); in the assay on ACHN renal it was -43.5% (active); with CAKI-1 renal it was 31.3%; in the assay on A498 renal it was 6.23% (active); with CCRF-CEM leukemia, 55%; in the assay with MOLT-4 leukemia it was 44%.
As for `COc1ccc(C(=O)/C=C/c2ccc(Oc3nc(Nc4ccc(F)cc4)nc(N(C)C)n3)c(OC)c2)cc1`, the growth in the assay with HCT-15 colon was 33.8%; in the assay on HT29 colon, 59%; with SNB-75 CNS, 66.4%; with SNB-19 CNS it was 63.4%; in the assay on U251 CNS it was 11.4%; in the assay on PC-3 prostate it was 50.5%. Moreover, the growth in the assay with SK-MEL-5 melanoma was 32.9%; in the assay on UACC-62 melanoma, 41%; in the assay with SK-MEL-28 melanoma, 76.7%; in the assay on SK-MEL-2 melanoma, -8.47% (active); in the assay on SN12C renal, 32.2%; in the assay on UO-31 renal it was 42.9%. Moreover, the growth in the assay on TK-10 renal is 95.7%; in the assay on ACHN renal, 36.9%; in the assay with CAKI-1 renal, 49%; with A498 renal, 78.3%; with CCRF-CEM leukemia it was 19.2%; with MOLT-4 leukemia, 10.8%.
With `CC(=O)Oc1ccccc1C(=O)[Se]CC(=O)Nc1cccc(C(F)(F)F)c1`, the growth in the assay with HCT-15 colon is -79.8% (active); in the assay on HT29 colon, -38.7% (active); with SNB-75 CNS, -39.2% (active); in the assay with SNB-19 CNS it was -78.5% (active); in the assay on U251 CNS, -48.3% (active); in the assay with PC-3 prostate, 24.9%. Further, the growth is -86.4% (active) in the assay with SK-MEL-5 melanoma; -56.7% (active) in the assay on UACC-62 melanoma; -58.8% (active) with SK-MEL-28 melanoma; -21% (active) in the assay with SK-MEL-2 melanoma; -96.7% (active) in the assay on EKVX NSCLC; -85% (active) with UO-31 renal. For the same compound, the growth with TK-10 renal is -83.8% (active); in the assay with ACHN renal, -34.8% (active); in the assay on CAKI-1 renal, -74.4% (active); in the assay with CCRF-CEM leukemia, 24.6%; with MOLT-4 leukemia it was 11.7%.
In the case of `COc1ccc(C(=O)/C=C/c2cccc(Br)c2)cc1S(N)(=O)=O`, the growth in the assay on HCT-15 colon was -69.7% (active); with HT29 colon, -56.4% (active); with SNB-75 CNS, -17% (active); in the assay with SNB-19 CNS, -42.8% (active); with U251 CNS, -98.4% (active); with PC-3 prostate, -34.6% (active). The growth in the assay on UACC-62 melanoma is -55.8% (active); with LOX IMVI melanoma it was -91.7% (active); in the assay on SK-MEL-28 melanoma, -55.6% (active); with SK-MEL-2 melanoma it was -26% (active); in the assay on EKVX NSCLC, -68.4% (active); in the assay with SN12C renal it was -79.2% (active). Besides, the growth is -91.8% (active) in the assay on UO-31 renal; -91.8% (active) in the assay on TK-10 renal; -95.2% (active) in the assay on ACHN renal; -79.9% (active) in the assay on CAKI-1 renal; 93.3% with A498 renal.
